Several values for one entry are separate records, joined by “and”; a condition that tells them apart may be missing. Equal values may be shown once. Inconclusive results are not listed. Entries that show only a call come without a potency. Values without a mark were called inactive. Activity calls are given as the source filed them. The call rests on the fitted dose curve; in most records, active means well fitted inhibition curve with a large enough effect; inconclusive means small, poorly fitted or top-dose-only effect; inactive means flat fitted curve, though single readings scatter.
Assay: Primary qHTS for inhibitors of nuclear receptor binding SET domain protein 2 (NSD2) in an isogenic RCH-ACV NSD2 p.E1099K mutant (9B) (AID 1645876); further: nearly all actives have a fitted effect of over 70% in size
Potency means the concentration at half of the fitted maximal effect.

| SMILES | Potency | activity change, negative = viability loss |
| --- | --- | --- |
| CC(=O)c1ccc(OCC(=O)N2CCCCC2)cc1 | inactive |  |
| Oc1c(Br)cc(Br)c2cccnc12 | 3.76 µM (active) |  |
| C#C[C@]1(O)CC[C@H]2[C@@H]3CCc4cc(O)ccc4[C@H]3CC[C@@]21C | 11.8 µM (active) |  |
| N=C(N)N | inactive |  |
| C=CCCCCCCCCC(=O)O | inactive |  |
| CCCCCCCCCCCC(=O)[O][Sn]([CH2]CCC)([CH2]CCC)[O]C(=O)CCCCCCCCCCC | inactive |  |
| COc1cccc2c1C(=O)c1c(O)c3c(c(O)c1C2=O)C[C@@](O)(C(=O)CO)C[C@@H]3O[C@H]1C[C@H](N)[C@H](O[C@@H]2CCCCO2)[C@H](C)O1 | 0.0067 µM (active) |  |
| O=C(O)Cc1cccc(-c2cc(CCCCCCc3ccc(O[C@H]4O[C@H](CO)[C@@H](O)[C@H](O)[C@@H]4O)c(-c4cccc(CC(=O)O)c4)c3)ccc2O[C@H]2O[C@H](CO)[C@@H](O)[C@H](O)[C@@H]2O)c1 |  | 9.79% [at 0.588 µM] |
| O=C(OCc1ccccc1)c1ccccc1 | inactive |  |
| CC(N)C(=O)OC(C)(C)Cc1ccc(Cl)cc1 (stereo unspecified) | inactive |  |
| O=C(O)/C=C\C(=O)O | inactive |  |
| N#C/C(=C\c1ccc(O)c(O)c1)C(=O)NCc1ccccc1 | 9.2 µM (active) and 13.2 µM (active) |  |
| Cc1[nH]cnc1CN1CCc2c(c3ccccc3n2C)C1=O | inactive |  |
| CC1(C)S[C@@H]2[C@H](NC(=O)[C@H](N)c3ccc(O)cc3)C(=O)N2[C@H]1C(=O)O | inactive |  |
| [O-][n+]1ccccc1SSc1cccc[n+]1[O-] | 0.082 µM (active) |  |
| O=C(Nc1ccc2c(c1)CCN(Cc1ncn[nH]1)C2)c1ccccc1-c1ccc(C(F)(F)F)cc1 | inactive |  |

— PubChem BioAssay (NCATS)
